Experimental data reported in PubChem BioAssay AID868 (SRMLSC, 2007).
Hit rate of the full screen: of about 190,000 compounds, about 3,500 (1.8%) were called active.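 Rule for the calls: active = inhibition above a set limit, 3 SD over mean compound inhibition (cut at about 8.4% in these data); inactive = the rest.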 The sample as a whole holds a higher share of actives than the screen did.

experiment: inhibitors of the yeast RAM network, primary screen, dse1pr::URA3 reporter, 5-FOA selection (AID 868);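 note: 0% = DMSO-only wells with no growth and 100% = 10 µM 1-NA-PP1 full growth; inhibition rescues growth on 5-FOA so higher OD means more RAM inhibition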; settings: S. cerevisiae dse1pr::URA3 reporter, 5-FOA growth OD615, 2 d; at 50 µM; active compounds read high; analog-sensitive cbk1-as2 kinase mutant strain

inhibition, inactive:
Cc1ccccc1CN1C[C@@H]2C[C@@H](c3ccc4nsnc4c3)N3CCC[C@@]23C1=O 1.56%
CNc1[nH]ncc1[N+](=O)[O-] 0.14%
O=[N+]([O-])c1cccc(Nc2c3ccccc3nc3ccccc23)c1 0.27%
N#Cc1ccc(-c2nc3cc(C#N)c(C#N)cc3nc2-c2ccccc2)cc1C#N 1.25%
O=C(Nc1ccnc(-c2ccncc2)n1)c1cccs1 -0.85%
O=C(CSc1nc2ccccc2o1)N1c2ccccc2Sc2ccc(Cl)cc21 3.58%
CN1/C(=C\C(=O)c2cccnc2Cl)C(C)(C)c2ccccc21 0.13%
CCOCC(=O)Nc1sc2c(c1C(=O)OCC)CCCC2 2.1%
Cc1ccc(S(=O)(=O)NC(C)C(=O)Nc2ccccc2C(=O)N2CCCC2)cc1 (stereo unspecified) 0.67%
Nc1cc(C(F)(F)F)ccc1N1CCOCC1 2.42%
COc1ccc(C(=O)Nc2ccc(S(=O)(=O)NC(C)C)cc2)cc1 1.59%
Cc1cccc(Cn2c(SCCO)nc3c2c(=O)n(C)c(=O)n3C)c1 0.88%
COc1ccc2c(c1)c(=O)c(C(=O)c1ccc(Cl)cc1)cn2CC(=O)Nc1ccc(F)cc1 3.22%
Cc1ccc(C(=O)NC(=S)NCc2cccnc2)cc1 5.38%
COc1ccc(OCC(=O)Nc2cc(C)c(Cl)cc2OC)c([N+](=O)[O-])c1 1.54%
CCC(CC)C(=O)Nc1ccc(S(=O)(=O)Nc2nccs2)cc1 1.58%
COC(=O)Nc1sc2nc(C)cc(C)c2c1-n1cccc1 0.22%
COC(=O)c1ccc(CN2CCC(CO)(Cc3ccc(OC)cc3)CC2)cc1 1.4%
CCOc1cc(/C=N/O)cc(Br)c1OC 0.34%
COC(=O)N/N=C/c1ccc(-c2ccc(Cl)c(Cl)c2)o1 1.74%
CCN(C(=O)CSc1nc2ccccc2n1CC)C1CCS(=O)(=O)C1 (stereo unspecified) 0.65%
O=c1c(Cl)c(NCc2ccc(F)cc2Cl)cnn1C12CC3CC(CC(C3)C1)C2 6.9%
Cc1n[nH]c(=O)n1-c1ccc(C(C)C)cc1 0.86%
Cc1cccc(CSc2nnc(C)c(=O)n2N)c1 0.13%
CC(=O)NC1C(OCc2ccccc2)OC(COC(C)=O)C(OC(C)=O)C1OC(C)=O (stereo unspecified) 1.66%
COc1ccc(C)cc1NC(=S)Nc1ccccc1SC 0.14%
CCc1ccc(-n2c(=S)sc3c(=O)n(-c4ccccc4OC)c(=S)[nH]c32)cc1 5.97%
COc1ccc(OC)c(CNC(=O)c2cc(=O)[nH]c3ccc(S(=O)(=O)N4CCCC4)cc23)c1 2.57%
O=C(O)c1n[nH]nc1-c1ccccc1 0.27%
CCCCNC(=O)CSc1nc2ccc(NC(=O)CSc3nnc(COc4ccccc4C)n3C)cc2s1 6.51%
Cc1cccc(C(=O)Nc2ccc3c(c2)C(=O)N(CC(C)C)C3=O)c1 3.29%
COc1ccc(C(=O)C[n+]2ccc(C)cc2)cc1 0.48%
CC(=O)Nc1ccc(Nc2nc3c(S(=O)(=O)c4ccc(C)c(C)c4)nnn3c3ccccc23)cc1 7.93%
COc1cccc(NC(=S)NCc2ccco2)c1 -0.52%
CCN(CC)S(=O)(=O)c1ccc(N(C)CCc2ccc(OC)c(OC)c2)nc1 1.33%
COc1ccc([N+](=O)[O-])cc1NC(=O)CCc1ccccc1 0.95%
Cc1ccc(C(C)NC(=O)Cn2nc(C)c([N+](=O)[O-])c2C)cc1 (stereo unspecified) 0.13%
O=C(CSc1nc(-c2ccco2)cc(C(F)(F)F)n1)NCc1cccs1 5.13%
COc1ccc(-c2nc3cc([N+](=O)[O-])ccc3o2)cc1OC 1.49%
O=C(CCS(=O)(=O)Cc1ccccc1)Nc1ccc2c(c1)OCCO2 3.16%
Cc1ccc(N2CCN(C3=NC(=O)/C(=C\c4cccs4)S3)CC2)cc1 2.02%
C=CCOc1c(CNn2cn[nH]c2=S)cccc1OC 0.75%
O=C(O)c1cnn2c(C(F)(F)F)cc(-c3ccccc3)nc12 0.53%
CN(CC(=O)Nc1ccc(S(=O)(=O)N2CCCC2)cc1)Cc1ccc(Cl)c(Cl)c1 -0.13%
C=CCn1c(CNC(=O)c2ccco2)nnc1SCC(=O)c1ccc(OC)cc1 -1.14%
O=C(Oc1cccc(O)c1)C1CCCCC1 -0.74%
COc1ccccc1Oc1ccc(S(=O)(=O)Nc2cccnc2)cc1 -0.91%
O=C(COc1ccccc1)Nc1ccc(N2CCN(C(=O)c3cccs3)CC2)cc1 6.82%
Cc1ccc(NC(=O)Cn2cccc2C2=NC(c3ccccc3)CO2)c(C)c1 (stereo unspecified) 0.92%
Cc1cc(C)n(-c2ccc3nncn3n2)n1 1.87%
O=C(CNC(=O)c1cc2c(s1)CCC2)Nc1ccccc1Br 1.93%
O=C(/C=C/c1ccc(Cl)c([N+](=O)[O-])c1)c1cccnc1 1.34%
CCOc1ccc(NC(=S)N2CCCCCC2)cc1 0.12%
N/C(=N\OC(=O)COc1ccc([N+](=O)[O-])cc1)c1ccc(Br)cc1 2.29%
CCOc1ccc(C(=O)Nc2cccc(-c3ccc4nncn4n3)c2)cc1 3.23%
c1ccc(CSc2nnc(-c3ccco3)c(-c3ccco3)n2)cc1 0.53%
Cc1ccc(NC(=O)c2cccnc2C(=O)Nc2ccc(C)cc2)cc1 2.98%
C/C(=N\NC(=O)c1cccnc1)c1ccc(-n2ccnc2)cc1 2.36%
O=C(CSc1nc2ccccc2[nH]1)N/N=C/C=C\c1ccccc1[N+](=O)[O-] 0.9%
Cc1ccc(C(=O)N/C(=C/c2cccs2)C(=O)NCC2CCCO2)cc1 (stereo unspecified) 0.13%
NC(=O)COC(=O)c1cc(S(=O)(=O)N2CCN(c3ccccc3)CC2)ccc1Cl 5.02%
Cc1ccc2[nH]c(=O)c(CN(CC3COCCO3)C(=O)Nc3ccccc3C)cc2c1 (stereo unspecified) 0.63%
O=C(NCc1ccccc1)C1=C[C@H](C2CC2)C[C@H](OCc2ccc(CO)cc2)O1 -0.5%
Cc1ccc(-c2noc(CN3CCN(Cc4ccccc4)CC3)n2)cc1 1.83%
COc1cccc(NC(=O)NCc2ccc(F)cc2)c1 5.02%
Cc1cccc(C(=O)c2cccc(C)c2)c1 1.11%
Cc1ccc(-c2noc(CSc3nnc(-c4ccccc4)n3C)n2)cc1 2.09%
COc1ccc(OCc2cccc(C(=O)N3CCCC3)c2)cc1 -0.11%
COc1cc(N2C(=O)c3ccccc3C2=O)c(Cl)cc1C(=O)OCC(=O)N1CCOCC1 0.61%
CCN(CC)CCNC(=O)c1sc2ncn(CC(=O)Nc3ccc(C)c(Cl)c3)c(=O)c2c1C 0.37%
Cc1ccc(N(C(=O)C(F)(F)F)C(C(=O)NC2CCCCC2)c2ccncc2)cc1C (stereo unspecified) 4.82%
CCC(C(=O)OCC(=O)Nc1ccccc1-c1ccccc1)c1ccccc1 (stereo unspecified) 6.39%
CN1CCN(c2ccc(S(=O)(=O)N3CCCCC3)cc2NC(=O)Cc2ccccc2F)CC1 1.32%
COc1ccc(-n2cnc3cc(C(=O)NC4CCCC4)ccc32)cc1 -0.87%

inhibition, active:
CCN=C1S/C(=C\c2cc(Br)ccc2OCC(=O)OCC)C(=O)N1CC 11.5%
COc1ccc(CCNC2=C(Cl)C(=O)N(Cc3ccccc3)C2=O)cc1OC 8.57%
Fc1ccc(CSc2nnc(-c3cc4c(s3)-c3ccccc3CC4)o2)cc1 22.2%
CCCNC(=O)OC[C@H]1O[C@H](CCO/N=C/[C@@H](NS(=O)(=O)c2ccc(C)cc2)[C@H](C)/C=C/CC(=O)OC)C=C[C@@H]1Oc1ccc(OC)cc1 14.8%
CC(=O)c1c(Nc2ccccc2)sc(C(=O)c2ccccc2)c1C 13.4%
CSCc1ccc(C(=O)Nc2cc(C)cc(C)c2)cc1 10.7%
CCOC(=O)c1cc2sccc2n1Cc1ccc(C#N)cc1 8.47%
CCOC(=O)c1c(C)nc2c(c1C)c(=O)oc1ccccc12 18.6%
COc1cccc(NS(=O)(=O)c2ccc3[nH]cc(C(=O)NCCCOC(C)C)c(=O)c3c2)c1 9.49%
Cc1cc(NC(=O)COC(=O)COc2ccc(Cl)cc2C)c([N+](=O)[O-])cc1C 10.1%
Cc1cc(C)c(C2C3=C(Nc4c2c(C)nn4-c2ccccn2)c2ccccc2C3=O)c(C)c1 (stereo unspecified) 9.18%
COc1ccc(CN(Cc2ccco2)S(=O)(=O)c2ccc(S(=O)(=O)N3CCCC3)cc2)cc1 9.77%
CC(C)Nc1nnc(SCC(=O)/C=C2\N(C)c3ccccc3C2(C)C)s1 10.6%
O=C(CCN1C(=O)/C(=C/c2cccs2)SC1=S)NNC(=O)c1cccc(O)c1 9.69%
CCOC(=O)c1c(NC(=O)CCC(=O)NCc2ccco2)sc2c1CCCC2 9.97%
C/C(CCC(=O)OC[C@H]1O[C@H](C#Cc2ccccc2)C=C[C@@H]1Oc1ccc(C)cc1)=N\OC[C@@H](O)[C@H]1O[C@@H]2OC(C)(C)O[C@@H]2[C@H]1O 11.1%
Nc1nnc(SCC(=O)Nc2ccc3nc(SCC(=O)Nc4ccccc4)sc3c2)s1 9.31%
Cc1ccc(N=Cc2c(O)n(-c3nccs3)c(=O)c3ccccc23)c(C)c1 8.99%
COc1ccc(-c2nnc(SC(=O)N3c4ccccc4Sc4ccccc43)o2)cc1 8.49%
O=C(/C=C/c1ccc(Cl)cc1)Nc1ccc(S(=O)(=O)Nc2ncccn2)cc1 8.46%
COc1ccc(NS(=O)(=O)c2ccc(NC(=S)NC(=O)CC(C)C)cc2)cc1 9.99%
CC(C)=CCCC1(C)C=Cc2c(ccc3c2[nH]c2cc(O)c(C)cc23)O1 (stereo unspecified) 21.4%
